Tests used:
Experiment in all cases: DAPPL (digital affinity profiling via proximity ligation, sequencing); 10 mM Tris-HCl pH 7.5, 50 mM NaCl, 1 mM DTT, 4% glycerol, room temperature, 30 min; GST-TFs on glutathione beads, 16-mer random dsDNA library, 0.1% formaldehyde crosslink after washing; high values mean tight binding
[1] = target: T1, FEV (Homo sapiens, UniProt Q99581 1-238); details: protein: recombinant; tags: N-terminal GST; dsDNA, one strand shown
T1 sequence: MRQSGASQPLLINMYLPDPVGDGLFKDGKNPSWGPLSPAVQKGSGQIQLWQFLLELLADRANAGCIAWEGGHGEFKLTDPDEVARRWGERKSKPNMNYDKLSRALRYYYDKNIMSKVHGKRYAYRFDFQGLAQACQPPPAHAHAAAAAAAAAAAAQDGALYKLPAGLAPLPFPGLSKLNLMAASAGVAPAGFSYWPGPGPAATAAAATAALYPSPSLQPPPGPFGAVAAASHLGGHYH
Outline: (§1)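 Binding signal is given per hexamer as its read frequency for a factor divided by its frequency in the tag-only sample. GST-fused human transcription factors were expressed in yeast, captured on glutathione beads, barcoded with DNA and pooled with that sample, then incubated with 200 nmole of a 16-mer random double-stranded DNA library in Tris/NaCl/DTT/glycerol buffer for 30 min at room temperature. The pools were then washed, crosslinked, proximity-ligated, amplified by PCR and sequenced on an Illumina NextSeq500.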

[2] = target: ETV5 (Homo sapiens, UniProt P41161 1-510); details: protein: recombinant; tags: N-terminal GST; dsDNA, one strand shown
ETV5, sequence (P41161 whole entry): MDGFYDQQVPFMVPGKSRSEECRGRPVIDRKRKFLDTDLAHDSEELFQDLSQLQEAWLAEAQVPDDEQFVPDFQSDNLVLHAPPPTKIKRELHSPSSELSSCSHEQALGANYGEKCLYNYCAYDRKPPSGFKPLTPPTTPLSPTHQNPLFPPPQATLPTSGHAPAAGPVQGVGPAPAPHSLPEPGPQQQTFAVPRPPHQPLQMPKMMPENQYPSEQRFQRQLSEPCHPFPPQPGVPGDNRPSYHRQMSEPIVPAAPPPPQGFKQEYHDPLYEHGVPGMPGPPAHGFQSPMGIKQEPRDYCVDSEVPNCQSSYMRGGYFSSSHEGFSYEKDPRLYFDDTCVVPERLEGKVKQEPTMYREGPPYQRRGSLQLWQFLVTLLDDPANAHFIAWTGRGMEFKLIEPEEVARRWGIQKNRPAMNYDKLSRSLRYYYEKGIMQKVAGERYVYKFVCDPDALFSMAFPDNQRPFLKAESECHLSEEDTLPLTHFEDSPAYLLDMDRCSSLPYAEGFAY
Outline: as §1

[3] = target: HSF1 (Homo sapiens, UniProt Q00613 1-529); details: protein: recombinant; tags: N-terminal GST; chain copies: 3; dsDNA, one strand shown
HSF1, sequence (Q00613 whole entry): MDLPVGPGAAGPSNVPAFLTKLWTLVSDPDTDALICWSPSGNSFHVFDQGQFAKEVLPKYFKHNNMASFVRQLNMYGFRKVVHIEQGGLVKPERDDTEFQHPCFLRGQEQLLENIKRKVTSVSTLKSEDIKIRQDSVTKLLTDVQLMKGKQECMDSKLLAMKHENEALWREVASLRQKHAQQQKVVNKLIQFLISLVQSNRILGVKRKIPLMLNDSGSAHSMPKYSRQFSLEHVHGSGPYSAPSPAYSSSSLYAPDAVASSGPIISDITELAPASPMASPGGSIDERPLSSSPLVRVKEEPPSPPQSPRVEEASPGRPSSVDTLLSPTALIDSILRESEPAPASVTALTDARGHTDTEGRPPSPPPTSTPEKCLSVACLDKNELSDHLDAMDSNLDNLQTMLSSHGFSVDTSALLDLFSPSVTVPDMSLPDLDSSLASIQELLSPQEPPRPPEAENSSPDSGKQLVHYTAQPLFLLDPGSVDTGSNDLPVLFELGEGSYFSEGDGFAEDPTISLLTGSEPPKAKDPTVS
Outline: as §1

[4] = target: T2, SPIC (Homo sapiens, UniProt Q8N5J4 1-248); details: protein: recombinant; tags: N-terminal GST; dsDNA, one strand shown
T2 sequence: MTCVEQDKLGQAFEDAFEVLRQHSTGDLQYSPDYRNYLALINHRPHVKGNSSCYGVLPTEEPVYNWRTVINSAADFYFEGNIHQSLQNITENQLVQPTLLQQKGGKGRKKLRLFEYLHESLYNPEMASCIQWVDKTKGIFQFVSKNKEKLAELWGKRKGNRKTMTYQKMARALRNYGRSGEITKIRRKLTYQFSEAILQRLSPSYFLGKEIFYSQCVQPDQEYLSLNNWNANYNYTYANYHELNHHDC
Outline: as §1

[5] = target: ELF4 (Homo sapiens, UniProt Q99607 1-663); details: protein: recombinant; tags: N-terminal GST; dsDNA, one strand shown
ELF4, sequence (Q99607 whole entry): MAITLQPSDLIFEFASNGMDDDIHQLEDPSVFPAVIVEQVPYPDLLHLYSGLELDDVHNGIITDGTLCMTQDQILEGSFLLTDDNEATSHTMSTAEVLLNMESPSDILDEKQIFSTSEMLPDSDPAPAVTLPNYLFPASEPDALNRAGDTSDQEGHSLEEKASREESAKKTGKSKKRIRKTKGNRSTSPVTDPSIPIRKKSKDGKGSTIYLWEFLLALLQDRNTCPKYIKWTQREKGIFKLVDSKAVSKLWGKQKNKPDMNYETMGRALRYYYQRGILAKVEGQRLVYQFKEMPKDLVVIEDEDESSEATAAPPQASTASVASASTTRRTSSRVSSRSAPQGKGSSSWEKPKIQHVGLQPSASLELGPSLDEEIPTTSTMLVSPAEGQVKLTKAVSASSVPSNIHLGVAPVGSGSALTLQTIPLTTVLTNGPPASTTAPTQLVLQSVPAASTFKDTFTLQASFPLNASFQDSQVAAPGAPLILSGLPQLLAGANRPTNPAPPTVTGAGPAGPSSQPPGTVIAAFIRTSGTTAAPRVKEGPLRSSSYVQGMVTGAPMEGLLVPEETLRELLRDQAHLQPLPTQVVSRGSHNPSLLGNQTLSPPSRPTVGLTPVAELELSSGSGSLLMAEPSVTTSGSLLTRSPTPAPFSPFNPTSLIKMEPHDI
Outline: as §1

[6] = target: T3, ELK4 (Homo sapiens, UniProt P28324-2 1-405); details: protein: recombinant; tags: N-terminal GST; dsDNA, one strand shown
T3 sequence: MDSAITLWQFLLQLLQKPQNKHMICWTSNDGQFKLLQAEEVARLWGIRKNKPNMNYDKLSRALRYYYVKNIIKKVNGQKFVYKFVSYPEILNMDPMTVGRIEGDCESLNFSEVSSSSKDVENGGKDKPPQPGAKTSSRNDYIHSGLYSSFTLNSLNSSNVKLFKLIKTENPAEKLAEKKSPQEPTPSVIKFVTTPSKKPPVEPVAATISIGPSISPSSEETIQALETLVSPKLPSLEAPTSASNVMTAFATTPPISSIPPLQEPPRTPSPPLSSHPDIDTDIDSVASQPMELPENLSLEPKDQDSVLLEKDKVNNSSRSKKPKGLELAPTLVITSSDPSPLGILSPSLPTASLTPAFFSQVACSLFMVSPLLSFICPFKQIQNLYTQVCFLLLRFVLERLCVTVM
Outline: as §1

[7] = target: T4, ETV2 (Homo sapiens, UniProt O00321 1-342); details: protein: recombinant; tags: N-terminal GST; dsDNA, one strand shown
T4 sequence: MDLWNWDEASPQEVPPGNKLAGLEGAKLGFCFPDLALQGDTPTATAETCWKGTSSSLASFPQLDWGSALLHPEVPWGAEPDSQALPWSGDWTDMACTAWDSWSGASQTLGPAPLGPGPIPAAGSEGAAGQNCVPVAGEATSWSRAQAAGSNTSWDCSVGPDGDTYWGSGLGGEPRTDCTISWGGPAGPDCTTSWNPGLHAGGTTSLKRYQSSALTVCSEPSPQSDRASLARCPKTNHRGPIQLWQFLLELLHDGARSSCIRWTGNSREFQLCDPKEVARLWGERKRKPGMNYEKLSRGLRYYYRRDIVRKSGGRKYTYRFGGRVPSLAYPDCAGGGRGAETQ
Outline: as §1

[8] = target: T5, ELF3 (Homo sapiens, UniProt P78545 1-371); details: protein: recombinant; tags: N-terminal GST; dsDNA, one strand shown
T5 sequence: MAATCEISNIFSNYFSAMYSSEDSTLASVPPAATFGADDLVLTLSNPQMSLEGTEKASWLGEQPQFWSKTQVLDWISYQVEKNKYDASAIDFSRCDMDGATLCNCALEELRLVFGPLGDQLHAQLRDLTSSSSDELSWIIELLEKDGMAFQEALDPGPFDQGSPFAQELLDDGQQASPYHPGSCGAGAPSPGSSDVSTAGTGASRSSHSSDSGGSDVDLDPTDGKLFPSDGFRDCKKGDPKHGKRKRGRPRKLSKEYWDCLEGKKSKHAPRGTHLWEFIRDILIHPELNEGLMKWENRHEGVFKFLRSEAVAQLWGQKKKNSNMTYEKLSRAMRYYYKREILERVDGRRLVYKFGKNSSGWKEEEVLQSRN
Outline: as §1

[9] = target: CRX (Homo sapiens, UniProt O43186 1-299); details: protein: recombinant; tags: N-terminal GST; dsDNA, one strand shown
CRX, sequence (O43186 whole entry): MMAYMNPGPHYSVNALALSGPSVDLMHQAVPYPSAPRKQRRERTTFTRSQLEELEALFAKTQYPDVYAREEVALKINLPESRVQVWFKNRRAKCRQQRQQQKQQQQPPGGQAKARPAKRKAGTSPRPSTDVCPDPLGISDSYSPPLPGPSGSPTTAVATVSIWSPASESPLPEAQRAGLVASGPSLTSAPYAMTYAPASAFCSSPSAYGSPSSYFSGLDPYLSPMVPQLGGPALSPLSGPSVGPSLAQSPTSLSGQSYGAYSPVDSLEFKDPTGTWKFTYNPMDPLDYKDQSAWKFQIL
Outline: as §1

[10] = target: ETV1 (Homo sapiens, UniProt P50549 1-477); details: protein: recombinant; tags: N-terminal GST; dsDNA, one strand shown
ETV1, sequence (P50549 whole entry): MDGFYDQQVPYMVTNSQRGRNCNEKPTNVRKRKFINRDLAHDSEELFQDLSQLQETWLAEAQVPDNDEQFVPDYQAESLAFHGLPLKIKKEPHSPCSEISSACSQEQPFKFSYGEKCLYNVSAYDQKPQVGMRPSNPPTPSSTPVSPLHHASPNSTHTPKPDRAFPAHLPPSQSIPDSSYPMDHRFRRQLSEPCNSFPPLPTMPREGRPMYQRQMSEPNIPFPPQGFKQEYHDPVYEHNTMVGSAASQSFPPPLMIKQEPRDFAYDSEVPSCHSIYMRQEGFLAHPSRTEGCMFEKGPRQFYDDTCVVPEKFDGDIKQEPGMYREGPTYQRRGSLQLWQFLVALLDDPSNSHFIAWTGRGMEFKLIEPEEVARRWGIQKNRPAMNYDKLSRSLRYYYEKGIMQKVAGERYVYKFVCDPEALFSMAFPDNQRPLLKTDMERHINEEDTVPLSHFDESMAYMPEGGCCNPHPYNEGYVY
Outline: as §1

## TCACAA
[1]
  binding signal: 1.14 fold enrichment (6-mer frequency, TF over GST control)
[2]
  binding signal: 1.12 fold enrichment (6-mer frequency, TF over GST control)
[3]
  binding signal: 1.03 fold enrichment (6-mer frequency, TF over GST control)
[4]
  binding signal: 1.18 fold enrichment (6-mer frequency, TF over GST control)
[5]
  binding signal: 1.12 fold enrichment (6-mer frequency, TF over GST control)
[6]
  binding signal: 1.21 fold enrichment (6-mer frequency, TF over GST control)
[7]
  binding signal: 1.16 fold enrichment (6-mer frequency, TF over GST control)
[8]
  binding signal: 1.15 fold enrichment (6-mer frequency, TF over GST control)
[9]
  binding signal: 1.09 fold enrichment (6-mer frequency, TF over GST control)
[10]
  binding signal: 1.13 fold enrichment (6-mer frequency, TF over GST control)

## TTTGGT
[1]
  binding signal: 1.37 fold enrichment (6-mer frequency, TF over GST control)
[2]
  binding signal: 1.29 fold enrichment (6-mer frequency, TF over GST control)
[3]
  binding signal: 1.36 fold enrichment (6-mer frequency, TF over GST control)
[4]
  binding signal: 1.37 fold enrichment (6-mer frequency, TF over GST control)
[5]
  binding signal: 1.3 fold enrichment (6-mer frequency, TF over GST control)
[6]
  binding signal: 1.44 fold enrichment (6-mer frequency, TF over GST control)
[7]
  binding signal: 1.43 fold enrichment (6-mer frequency, TF over GST control)
[8]
  binding signal: 1.17 fold enrichment (6-mer frequency, TF over GST control)
[9]
  binding signal: 1.51 fold enrichment (6-mer frequency, TF over GST control)
[10]
  binding signal: 1.36 fold enrichment (6-mer frequency, TF over GST control)

## CGAAAC
[1]
  binding signal: 1.2 fold enrichment (6-mer frequency, TF over GST control)
[2]
  binding signal: 1.25 fold enrichment (6-mer frequency, TF over GST control)
[3]
  binding signal: 1.58 fold enrichment (6-mer frequency, TF over GST control)
[4]
  binding signal: 1.27 fold enrichment (6-mer frequency, TF over GST control)
[5]
  binding signal: 1.2 fold enrichment (6-mer frequency, TF over GST control)
[6]
  binding signal: 1.15 fold enrichment (6-mer frequency, TF over GST control)
[7]
  binding signal: 1.22 fold enrichment (6-mer frequency, TF over GST control)
[8]
  binding signal: 1.15 fold enrichment (6-mer frequency, TF over GST control)
[9]
  binding signal: 1.02 fold enrichment (6-mer frequency, TF over GST control)
[10]
  binding signal: 1.21 fold enrichment (6-mer frequency, TF over GST control)

## TCCGGA
[1]
  binding signal: 3.95 fold enrichment (6-mer frequency, TF over GST control)
[2]
  binding signal: 2.83 fold enrichment (6-mer frequency, TF over GST control)
[3]
  binding signal: 1.58 fold enrichment (6-mer frequency, TF over GST control)
[4]
  binding signal: 2.3 fold enrichment (6-mer frequency, TF over GST control)
[5]
  binding signal: 2.27 fold enrichment (6-mer frequency, TF over GST control)
[6]
  binding signal: 1.94 fold enrichment (6-mer frequency, TF over GST control)
[7]
  binding signal: 2.27 fold enrichment (6-mer frequency, TF over GST control)
[8]
  binding signal: 2.23 fold enrichment (6-mer frequency, TF over GST control)
[9]
  binding signal: 1.14 fold enrichment (6-mer frequency, TF over GST control)
[10]
  binding signal: 2.75 fold enrichment (6-mer frequency, TF over GST control)

## TACAAG
[1]
  binding signal: 1.01 fold enrichment (6-mer frequency, TF over GST control)
[2]
  binding signal: 1.15 fold enrichment (6-mer frequency, TF over GST control)
[3]
  binding signal: 1.07 fold enrichment (6-mer frequency, TF over GST control)
[4]
  binding signal: 1.17 fold enrichment (6-mer frequency, TF over GST control)
[5]
  binding signal: 1.1 fold enrichment (6-mer frequency, TF over GST control)
[6]
  binding signal: 1.16 fold enrichment (6-mer frequency, TF over GST control)
[7]
  binding signal: 1.03 fold enrichment (6-mer frequency, TF over GST control)
[8]
  binding signal: 1.23 fold enrichment (6-mer frequency, TF over GST control)
[9]
  binding signal: 1.11 fold enrichment (6-mer frequency, TF over GST control)
[10]
  binding signal: 1.06 fold enrichment (6-mer frequency, TF over GST control)

## CTAAAT
[1]
  binding signal: 1.3 fold enrichment (6-mer frequency, TF over GST control)
[2]
  binding signal: 1.42 fold enrichment (6-mer frequency, TF over GST control)
[3]
  binding signal: 1.59 fold enrichment (6-mer frequency, TF over GST control)
[4]
  binding signal: 1.38 fold enrichment (6-mer frequency, TF over GST control)
[5]
  binding signal: 1.36 fold enrichment (6-mer frequency, TF over GST control)
[6]
  binding signal: 1.42 fold enrichment (6-mer frequency, TF over GST control)
[7]
  binding signal: 1.33 fold enrichment (6-mer frequency, TF over GST control)
[8]
  binding signal: 1.46 fold enrichment (6-mer frequency, TF over GST control)
[9]
  binding signal: 1.9 fold enrichment (6-mer frequency, TF over GST control)
[10]
  binding signal: 1.42 fold enrichment (6-mer frequency, TF over GST control)

## TAGTCC
[1]
  binding signal: 1.07 fold enrichment (6-mer frequency, TF over GST control)
[2]
  binding signal: 1.14 fold enrichment (6-mer frequency, TF over GST control)
[3]
  binding signal: 1.21 fold enrichment (6-mer frequency, TF over GST control)
[4]
  binding signal: 1.16 fold enrichment (6-mer frequency, TF over GST control)
[5]
  binding signal: 1.07 fold enrichment (6-mer frequency, TF over GST control)
[6]
  binding signal: 1.12 fold enrichment (6-mer frequency, TF over GST control)
[7]
  binding signal: 1.21 fold enrichment (6-mer frequency, TF over GST control)
[8]
  binding signal: 1.13 fold enrichment (6-mer frequency, TF over GST control)
[9]
  binding signal: 1.38 fold enrichment (6-mer frequency, TF over GST control)
[10]
  binding signal: 1.1 fold enrichment (6-mer frequency, TF over GST control)

## TATGTG
[1]
  binding signal: 1.08 fold enrichment (6-mer frequency, TF over GST control)
[2]
  binding signal: 1.13 fold enrichment (6-mer frequency, TF over GST control)
[3]
  binding signal: 1.01 fold enrichment (6-mer frequency, TF over GST control)
[4]
  binding signal: 1.22 fold enrichment (6-mer frequency, TF over GST control)
[5]
  binding signal: 1.13 fold enrichment (6-mer frequency, TF over GST control)
[6]
  binding signal: 1.17 fold enrichment (6-mer frequency, TF over GST control)
[7]
  binding signal: 1.06 fold enrichment (6-mer frequency, TF over GST control)
[8]
  binding signal: 1.16 fold enrichment (6-mer frequency, TF over GST control)
[9]
  binding signal: 1.09 fold enrichment (6-mer frequency, TF over GST control)
[10]
  binding signal: 1.08 fold enrichment (6-mer frequency, TF over GST control)
